± gives the standard deviation of the averaged measurements. The full data set covers some 5,400 targets. This sample favours those with the largest changes.
Compound: Nc1nc2c(ncn2[C@@H]2O[C@H](COP(=O)(O)OP(=O)(O)OP(=O)(O)O)[C@@H](O)[C@H]2O)c(=O)[nH]1 [guanosine triphosphate]
Assay: NP40-soluble protein abundance relative to vehicle (solubility fold change) (ratio); higher = more soluble protein in presence of GTP
Experimental: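 Solubility proteome profiling in Jurkat crude lysate. Lysate was treated with Mg-GTP (0.1-10 mM) for 10 min at room temperature and 3 min at 37 °C, then solubilised with 0.8% NP40 and benzonase, followed by ultracentrifugation. Proteins were quantified by TMT10 LC-MS/MS; the value is the NP40-soluble abundance relative to the NP40-processed vehicle, from 3 independent experiments.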

Sequence of UniProt P60228 (P60228 whole entry): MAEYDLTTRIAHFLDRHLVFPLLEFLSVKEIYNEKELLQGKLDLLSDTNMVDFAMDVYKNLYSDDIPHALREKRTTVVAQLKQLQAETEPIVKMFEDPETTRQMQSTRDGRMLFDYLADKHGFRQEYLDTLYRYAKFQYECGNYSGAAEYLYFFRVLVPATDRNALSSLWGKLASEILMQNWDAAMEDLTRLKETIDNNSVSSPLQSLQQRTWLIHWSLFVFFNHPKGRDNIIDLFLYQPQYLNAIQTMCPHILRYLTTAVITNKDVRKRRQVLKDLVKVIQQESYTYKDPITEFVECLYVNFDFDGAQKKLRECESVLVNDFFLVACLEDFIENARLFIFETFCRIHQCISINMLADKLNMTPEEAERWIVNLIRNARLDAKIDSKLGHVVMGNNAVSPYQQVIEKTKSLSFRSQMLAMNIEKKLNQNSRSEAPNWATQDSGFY
Sequence of UniProt Q8NI27 (Q8NI27 whole entry): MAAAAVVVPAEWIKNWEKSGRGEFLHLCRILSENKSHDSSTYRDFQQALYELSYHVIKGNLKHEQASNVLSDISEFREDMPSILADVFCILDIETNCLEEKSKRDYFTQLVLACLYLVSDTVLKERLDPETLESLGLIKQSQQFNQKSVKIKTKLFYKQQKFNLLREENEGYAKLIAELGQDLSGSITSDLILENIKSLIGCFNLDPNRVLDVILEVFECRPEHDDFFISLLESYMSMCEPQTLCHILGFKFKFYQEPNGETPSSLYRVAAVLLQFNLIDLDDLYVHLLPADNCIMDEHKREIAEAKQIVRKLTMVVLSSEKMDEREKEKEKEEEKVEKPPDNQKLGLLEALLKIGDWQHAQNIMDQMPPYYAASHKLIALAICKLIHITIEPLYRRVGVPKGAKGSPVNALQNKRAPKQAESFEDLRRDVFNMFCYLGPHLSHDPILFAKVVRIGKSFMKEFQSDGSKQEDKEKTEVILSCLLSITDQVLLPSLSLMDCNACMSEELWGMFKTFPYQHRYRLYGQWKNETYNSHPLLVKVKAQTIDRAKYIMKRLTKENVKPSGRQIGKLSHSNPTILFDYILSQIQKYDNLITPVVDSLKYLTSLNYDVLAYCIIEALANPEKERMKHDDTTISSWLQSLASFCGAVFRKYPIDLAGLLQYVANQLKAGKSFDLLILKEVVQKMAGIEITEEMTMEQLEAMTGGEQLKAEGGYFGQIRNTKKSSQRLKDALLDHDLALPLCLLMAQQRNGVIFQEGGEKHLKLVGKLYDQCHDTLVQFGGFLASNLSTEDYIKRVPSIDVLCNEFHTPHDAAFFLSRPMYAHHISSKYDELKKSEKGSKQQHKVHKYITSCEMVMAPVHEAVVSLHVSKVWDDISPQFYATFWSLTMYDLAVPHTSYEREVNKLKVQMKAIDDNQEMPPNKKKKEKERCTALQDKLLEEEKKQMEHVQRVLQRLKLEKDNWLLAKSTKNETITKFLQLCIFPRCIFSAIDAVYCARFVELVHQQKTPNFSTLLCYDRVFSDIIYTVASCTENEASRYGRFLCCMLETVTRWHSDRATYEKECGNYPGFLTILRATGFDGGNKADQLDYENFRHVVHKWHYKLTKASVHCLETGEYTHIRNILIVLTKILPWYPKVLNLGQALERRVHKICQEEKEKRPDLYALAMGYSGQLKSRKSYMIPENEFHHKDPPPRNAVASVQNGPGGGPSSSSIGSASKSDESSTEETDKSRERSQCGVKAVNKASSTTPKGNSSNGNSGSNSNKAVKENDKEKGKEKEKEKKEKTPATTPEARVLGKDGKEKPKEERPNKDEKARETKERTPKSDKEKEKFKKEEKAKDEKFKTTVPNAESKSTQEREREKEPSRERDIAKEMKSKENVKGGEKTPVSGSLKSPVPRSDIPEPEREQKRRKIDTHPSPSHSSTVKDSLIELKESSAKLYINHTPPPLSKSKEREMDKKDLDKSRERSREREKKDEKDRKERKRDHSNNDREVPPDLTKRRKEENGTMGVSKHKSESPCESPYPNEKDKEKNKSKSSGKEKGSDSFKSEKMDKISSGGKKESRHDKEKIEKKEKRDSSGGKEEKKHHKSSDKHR
Sequence of UniProt Q13347 (Q13347 whole entry): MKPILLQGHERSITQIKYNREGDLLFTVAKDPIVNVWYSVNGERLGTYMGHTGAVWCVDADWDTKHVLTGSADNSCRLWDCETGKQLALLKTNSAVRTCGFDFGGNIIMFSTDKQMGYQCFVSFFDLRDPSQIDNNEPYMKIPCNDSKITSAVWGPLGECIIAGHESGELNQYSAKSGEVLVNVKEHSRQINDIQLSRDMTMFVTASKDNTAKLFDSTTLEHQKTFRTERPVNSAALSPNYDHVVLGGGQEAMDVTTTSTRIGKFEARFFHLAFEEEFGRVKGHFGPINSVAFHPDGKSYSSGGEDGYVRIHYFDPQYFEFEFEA
Sequence of UniProt Q8N2K0 (Q8N2K0 whole entry): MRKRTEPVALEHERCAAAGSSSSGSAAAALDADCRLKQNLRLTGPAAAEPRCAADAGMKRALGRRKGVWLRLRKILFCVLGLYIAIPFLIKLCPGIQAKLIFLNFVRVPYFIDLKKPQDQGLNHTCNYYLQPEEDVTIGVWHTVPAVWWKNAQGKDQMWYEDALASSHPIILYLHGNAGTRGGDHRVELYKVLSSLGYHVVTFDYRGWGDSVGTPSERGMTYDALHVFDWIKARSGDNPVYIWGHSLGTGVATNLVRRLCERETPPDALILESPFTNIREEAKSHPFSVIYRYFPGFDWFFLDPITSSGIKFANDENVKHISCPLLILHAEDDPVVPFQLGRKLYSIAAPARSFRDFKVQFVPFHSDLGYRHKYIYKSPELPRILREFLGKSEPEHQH

Target	NP40-soluble protein abundance (concentration: 0.1mM)	NP40-soluble protein abundance (concentration: 0.5mM)	NP40-soluble protein abundance (concentration: 1mM)	NP40-soluble protein abundance (concentration: 2mM)	NP40-soluble protein abundance (concentration: 4mM)	NP40-soluble protein abundance (concentration: 6mM)	NP40-soluble protein abundance (concentration: 8mM)	NP40-soluble protein abundance (concentration: 10mM)
UniProt P60228	1.09 ± 0.046	1.08 ± 0.061	1.05 ± 0.098	1.14 ± 0.17	1.32 ± 0.27	1.44 ± 0.33	1.58 ± 0.3	1.75 ± 0.38
UniProt Q02447-3	0.995 ± 0.021	1 ± 0.078	1.01 ± 0.033	0.984 ± 0.067	0.983 ± 0.049	1.01 ± 0.084	1.08 ± 0.055	1.05 ± 0.016
THOC2 (UniProt Q8NI27)	1.14 ± 0.054	1.33 ± 0.14	1.39 ± 0.15	1.72 ± 0.29	2.05 ± 0.4	2.18 ± 0.51	2.23 ± 0.54	2.16 ± 0.48
UniProt Q8N2K0|Q8N2K0-2	1.09 ± 0.011	1.04 ± 0.051	1.01 ± 0.017	1.017 ± 0.0025	1.03 ± 0.015	1.01 ± 0.023	0.997 ± 0.031	0.976 ± 0.034
EIF3I (UniProt Q13347)	1.02 ± 0.04	1.03 ± 0.091	0.993 ± 0.089	1.04 ± 0.15	1.13 ± 0.19	1.26 ± 0.26	1.32 ± 0.23	1.4 ± 0.29

— the supplement of paper PMC6411743
